{"source": "the supplement of paper PMC7724964", "binders": {"B1": {"name": "unnamed (peptide)", "chain": "ADQWVWHYIMEMEQVR"}, "B2": {"name": "unnamed (peptide)", "chain": "MESAFQQVMLAYYQEL"}, "B3": {"name": "unnamed (peptide)", "chain": "DWPNYPANSWKYVTWA"}, "B4": {"name": "unnamed (peptide)", "chain": "MYTFEEMWMHWKLVEM"}, "B5": {"name": "unnamed (peptide)", "chain": "PGEMQESNWLWKFVDW"}, "B6": {"name": "unnamed (peptide)", "chain": "DEWMLNETWIDYQELH"}, "B7": {"name": "unnamed (peptide)", "chain": "WNEWNEKEMLWESVEG"}, "B8": {"name": "unnamed (peptide)", "chain": "QWMGLSVEQFAMNPWY"}, "B9": {"name": "unnamed (peptide)", "chain": "DEWTWHFVEQPWHMAG"}, "B10": {"name": "unnamed (peptide)", "chain": "MPWPMWEQYQQHMQWV"}, "B11": {"name": "unnamed (peptide)", "chain": "EQQHDKFQMMMNIYKY"}, "B12": {"name": "unnamed (peptide)", "chain": "TMAWEWIGNDVYVSHD"}, "B13": {"name": "unnamed (peptide)", "chain": "WVWHDMHLSAPFQHQE"}, "B14": {"name": "unnamed (peptide)", "chain": "DLQWKWVYWHDLDDGE"}, "B15": {"name": "unnamed (peptide)", "chain": "VWDLDTSADYLWVWMG"}, "B16": {"name": "unnamed (peptide)", "chain": "DWVWSDVGGHVPQVWD"}, "B17": {"name": "unnamed (peptide)", "chain": "DWEAWHHNVDFAWGWV"}, "B18": {"name": "unnamed (peptide)", "chain": "EWFMDASGYWNNLQVS"}, "B19": {"name": "unnamed (peptide)", "chain": "DNHWIWKEVNPMFMKD"}, "B20": {"name": "unnamed (peptide)", "chain": "VDDGDWVWVHVSQQFM"}, "B21": {"name": "unnamed (peptide)", "chain": "DLMVWYDNPYYHSEMI"}, "B22": {"name": "unnamed (peptide)", "chain": "WVTWDNSSLKWIDETY"}, "B23": {"name": "unnamed (peptide)", "chain": "GDKSEWFRALLDEYLV"}, "B24": {"name": "unnamed (peptide)", "chain": "EPWVDWSESMWAWVNT"}, "B25": {"name": "unnamed (peptide)", "chain": "DTKWNIVHWDWDTWVH"}, "B26": {"name": "unnamed (peptide)", "chain": "WSEVWWTDLEGAMFWV"}, "B27": {"name": "unnamed (peptide)", "chain": "YDQTGWAWVHEMQDMV"}, "B28": {"name": "unnamed (peptide)", "chain": "MQMTFLDMMEQYRLME"}, "B29": {"name": "unnamed (peptide)", "chain": "QMVWHYPWEATDTHGW"}}, "test_in_all_cases": "phage ELISA signal ratio (GST-PRM binding over GST background); higher = stronger binding of peptide-phage to the PRM", "key": {"[1]": {"target": "T1, DOK1 151-256 IRS (domain begin residue: 151, domain end residue: 256), Q99704", "T1 chain": "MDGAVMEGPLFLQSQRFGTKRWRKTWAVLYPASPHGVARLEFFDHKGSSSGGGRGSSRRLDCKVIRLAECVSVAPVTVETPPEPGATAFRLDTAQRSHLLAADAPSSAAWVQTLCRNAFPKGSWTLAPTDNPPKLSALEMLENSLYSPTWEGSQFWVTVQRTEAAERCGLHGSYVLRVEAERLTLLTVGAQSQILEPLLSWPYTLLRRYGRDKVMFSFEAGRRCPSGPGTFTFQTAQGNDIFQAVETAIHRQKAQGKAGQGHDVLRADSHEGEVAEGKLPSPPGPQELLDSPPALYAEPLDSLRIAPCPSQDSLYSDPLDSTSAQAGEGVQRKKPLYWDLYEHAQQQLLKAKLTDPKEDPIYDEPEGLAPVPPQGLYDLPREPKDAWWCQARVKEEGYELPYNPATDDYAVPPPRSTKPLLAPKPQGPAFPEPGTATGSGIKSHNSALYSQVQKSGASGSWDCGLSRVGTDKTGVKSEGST", "method": "(§1)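 Phage-displayed random hexadecapeptides (Cys-free, flanked by invariant Gly linkers, fused to the M13 P8 major coat protein) were selected over 5 rounds against GST-fused human PRM domains. Individual clones from rounds 4-5 were tested by phage ELISA, and positive clones binding the target but not GST were sequenced. Values are the ELISA signal ratio of target over background (GST); the background signal is given separately.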"}, "[2]": {"target": "DEPDC6 20-129 DEP (domain begin residue: 20, domain end residue: 129)", "method": "as §1"}, "[3]": {"target": "T2, DOK2 146-252 IRS (domain begin residue: 146, domain end residue: 252), O60496", "T2 chain": "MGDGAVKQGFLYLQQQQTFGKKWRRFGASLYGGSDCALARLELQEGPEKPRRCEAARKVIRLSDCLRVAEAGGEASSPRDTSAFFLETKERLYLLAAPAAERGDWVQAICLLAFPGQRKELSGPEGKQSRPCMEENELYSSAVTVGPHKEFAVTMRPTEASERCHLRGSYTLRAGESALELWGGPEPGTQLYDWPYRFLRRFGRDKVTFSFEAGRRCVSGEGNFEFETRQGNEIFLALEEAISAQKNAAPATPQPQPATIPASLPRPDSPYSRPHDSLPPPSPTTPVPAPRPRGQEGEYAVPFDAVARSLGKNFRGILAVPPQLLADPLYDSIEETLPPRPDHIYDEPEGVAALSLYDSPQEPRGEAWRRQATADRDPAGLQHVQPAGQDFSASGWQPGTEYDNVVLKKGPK", "method": "as §1"}}}
{"binder": "B1", "values": [{"measurement": "phage ELISA signal ratio", "setting": "[1]", "value": 33}]}
{"binder": "B2", "values": [{"measurement": "phage ELISA signal ratio", "setting": "[2]", "value": 21.9}]}
{"binder": "B3", "values": [{"measurement": "phage ELISA signal ratio", "setting": "[1]", "value": 10.2}]}
{"binder": "B4", "values": [{"measurement": "phage ELISA signal ratio", "setting": "[2]", "value": 23.6}]}
{"binder": "B5", "values": [{"measurement": "phage ELISA signal ratio", "setting": "[1]", "value": 29.1}]}
{"binder": "B6", "values": [{"measurement": "phage ELISA signal ratio", "setting": "[1]", "value": 20}]}
{"binder": "B7", "values": [{"measurement": "phage ELISA signal ratio", "setting": "[1]", "value": 37.8}]}
{"binder": "B8", "values": [{"measurement": "phage ELISA signal ratio", "setting": "[1]", "value": 17.7}]}
{"binder": "B9", "values": [{"measurement": "phage ELISA signal ratio", "setting": "[3]", "value": 7.99}]}
{"binder": "B10", "values": [{"measurement": "phage ELISA signal ratio", "setting": "[1]", "value": 19.7}]}
{"binder": "B11", "values": [{"measurement": "phage ELISA signal ratio", "setting": "[2]", "value": 23}]}
{"binder": "B12", "values": [{"measurement": "phage ELISA signal ratio", "setting": "[3]", "value": 7.8}]}
{"binder": "B13", "values": [{"measurement": "phage ELISA signal ratio", "setting": "[1]", "value": 3.72}]}
{"binder": "B14", "values": [{"measurement": "phage ELISA signal ratio", "setting": "[1]", "value": 22.6}]}
{"binder": "B15", "values": [{"measurement": "phage ELISA signal ratio", "setting": "[1]", "value": 19.3}]}
{"binder": "B16", "values": [{"measurement": "phage ELISA signal ratio", "setting": "[1]", "value": 25}]}
{"binder": "B17", "values": [{"measurement": "phage ELISA signal ratio", "setting": "[1]", "value": 9.3}]}
{"binder": "B18", "values": [{"measurement": "phage ELISA signal ratio", "setting": "[1]", "value": 7.98}]}
{"binder": "B19", "values": [{"measurement": "phage ELISA signal ratio", "setting": "[1]", "value": 30.4}]}
{"binder": "B20", "values": [{"measurement": "phage ELISA signal ratio", "setting": "[1]", "value": 31.2}]}
{"binder": "B21", "values": [{"measurement": "phage ELISA signal ratio", "setting": "[3]", "value": 9.37}]}
{"binder": "B22", "values": [{"measurement": "phage ELISA signal ratio", "setting": "[1]", "value": 28}]}
{"binder": "B23", "values": [{"measurement": "phage ELISA signal ratio", "setting": "[2]", "value": 21.6}]}
{"binder": "B24", "values": [{"measurement": "phage ELISA signal ratio", "setting": "[1]", "value": 17.6}]}
{"binder": "B25", "values": [{"measurement": "phage ELISA signal ratio", "setting": "[1]", "value": 16.4}]}
{"binder": "B26", "values": [{"measurement": "phage ELISA signal ratio", "setting": "[1]", "value": 16.2}]}
{"binder": "B27", "values": [{"measurement": "phage ELISA signal ratio", "setting": "[1]", "value": 8.33}]}
{"binder": "B28", "values": [{"measurement": "phage ELISA signal ratio", "setting": "[2]", "value": 33.8}]}
{"binder": "B29", "values": [{"measurement": "phage ELISA signal ratio", "setting": "[1]", "value": 33.5}]}
